“And” between values parts separate entries of the source, which are not always exact repeats. Identical values can stand only once. The source made the active and inactive calls.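 The calls were made as follows, unless noted: active = thallium flux through the channel raised or lowered by more than 3 SD from vehicle-only wells, actives on both sides; inactive = the rest.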

Test [1] addresses 6-phosphogluconate dehydrogenase, decarboxylating (Homo sapiens) (UniProt P52209). Nature of the test: inhibition of human phosphogluconate dehydrogenase – biochemical, recombinant enzyme, NADPH absorbance, primary screen (AID 1159550;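 active = at least 20% inhibition of 6-phosphogluconate dehydrogenase activity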). The following applies: recombinant 6PGD, NADPH absorbance 341 nm; at 10 µM; stronger effect = higher value.
Test [2] can be described thus: signal quenchers or enhancers, Cy5 substrate/SSB – biochemical, NIH Clinical Collection, E. coli SSB, artefact control for HCV NS3 helicase inhibitor project (AID 743268; call rule not given here). The note with it: Cy5-oligo bound E. coli SSB, fluorescence interference.
Test [3] concerns Hepatitis C virus NS3 helicase. The test can be described thus: blockers of NS3h binding to DNA – biochemical, fluorescence polarization, NIH Clinical Collection, primary screen (AID 743270; call rule not given here). The following applies: NS3 helicase binding to Cy5-dT15 DNA, stronger effect = higher value, concentration not given here.
The target of test [4] is Single-stranded DNA-binding protein (Escherichia coli (strain K12)) (UniProt P0AGE0). Nature of the test: SSB-ssDNA binding inhibitors – biochemical, fluorescence polarization, NIH Clinical Collection, counter-screen for HCV NS3 helicase inhibitor project (AID 743271; in the data active = inhibition above about 28%). The following applies: E. coli SSB-DNA binding, stronger effect = higher value, concentration not given here.
The nature of test [5]: compounds distorting NS3 helicase fluorescence signal – biochemical, NIH Clinical Collection, artefact control for HCV NS3 helicase inhibitor project (AID 743272; call rule not given here;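 also: HCV NS3 helicase with a Cy5 labelled single stranded DNA probe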). The following applies: fluorescence interference counterscreen, HCV NS3 helicase assay; stronger effect = lower value.
The nature of test [6]: modulation of C. elegans fzo-1 (AID 1259413; call rule not given here;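 also: fzo-1 mutant C. elegans worms in liquid wells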). The note with it: C. elegans fzo-1 modulator screen, mean read-out; stronger effect = higher value.
Test [7] is described as follows: EMT-state selective cytotoxicity in co-culture – imaging, PC-3E GFP, TEM4-18 mCherry, primary screen (AID 1345086;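 active = compounds killing one labelled cell type while sparing the other, by normalised counts and ratio limits, not self-fluorescent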;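 as to all read-outs here: cells exposed to compound for 72 h before imaging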;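 as to red/green cell ratio (normalised): normalised mesenchymal count divided by normalised epithelial count so high means epithelial killing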). The note with it: PC-3E GFP / TEM4-18 mCherry co-culture, imaging cell counts, at 1 µM; for red/green cell ratio (normalised): actives lie on both sides, counts scaled to control wells, 1 = unselective.
Test [8] concerns the target NAD(+) hydrolase SARM1 (Homo sapiens) (UniProt Q6SZW1). Nature of the test: blocking NAD cleavage by SARM1 SAM-TIR – cell lysate, NAD-Glo luminescence (AID 1508614;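 active = compound whose remaining NAD level is above about 45 nM, limit read from the data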;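 also: higher remaining NAD means stronger inhibition of SARM1 NADase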). The following applies: SAM-TIR HEK293T lysate NADase, at 1 µM, stronger effect = higher value.
The target in test [9] is Mitogen-activated protein kinase 7 (Homo sapiens) (UniProt Q13164). The test can be described thus: Gal4-ERK5 driven luciferase induction – cell-based, HTS, primary screen (AID 1508626;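 active = luciferase signal above three times the same-plate solvent-only control wells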;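 also: luciferase driven by Gal4-ERK5 fusion binding five Gal4 sites before minimal TATA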). The note with it: HeLa Gal4-ERK5 transactivation, 18 h, at 5 µM, stronger effect = higher value.
Test [10] concerns F380Y. Nature of the test: BK channel mutant inhibitors and activators – cell-based, U2OS BacMam, thallium flux, beta subunits, selectivity assay, profiling panel (AID 1259406).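 Also: initial slope of Thallos dye fluorescence rise after thallium is added; log ratio against the mean of 0.3% DMSO vehicle wells on the same plate.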 The following applies: U2OS BacMam BK variants, at 30 µM.
The test system of test [11] is F380Y/beta2Delta. The description is as above. The note with it: U2OS BacMam BK variants, at 30 µM.
Test [12] has as its target Calcium-activated potassium channel subunit alpha-1 (Homo sapiens) + Leucine-rich repeat-containing protein 26 (Homo sapiens) (UniProt Q12791+Q2I0M4). Described as above. The following applies: U2OS BacMam BK variants, F380Y/Slo1WT/gamma1, at 30 µM.
For test [13], the system named is R275C. The test is described as above. The note with it: U2OS BacMam BK variants, at 30 µM.
For test [14], the system named is R275C/beta1. The test is described as above. The following applies: U2OS BacMam BK variants, at 30 µM.
The subject of test [15] is R275C/beta2Delta. The test is described as above. The note with it: U2OS BacMam BK variants, at 30 µM.
The nature of test [16]: P. berghei load reduction in hepatocytes – cell-based, HepG2, luciferase luminescence, HepG2 viability, primary screen (AID 624349; in the data active = parasite load remaining mostly below about 12%, no sharp cut-off; inactive = mostly above about 10%;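 also: 100% = mean of DMSO negative control wells on the same plate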). The following applies: P. berghei liver stage in HepG2, luciferase luminescence, concentration not given here; parasite load remaining: stronger effect = lower value; viability: measured here: HepG2 viability without parasites.
Test [17] is described as follows: viability loss with induced miR-34 in A549 – imaging, A549 dox-inducible miR-34, nuclei and caspase counts, primary screen (AID 1347080;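 active = compounds whose cell count with miR-34 switched on is under 0.7 times the count with it off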). The following applies: A549 miR-34 inducible, Hoechst nuclei count, 48 h.
Test [18] is described as follows: galactose survival enhancers in mitochondrial complex I cybrids – cell-based, galactose medium, ATP luminescence, primary screen (AID 1645843;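 active = z-score of at least 1.8 in each of two replicates, scored against plate mean and spread of sample wells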;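 also: positive z means more ATP and so rescue of galactose-driven cybrid death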). The note with it: complex I mutant cybrid cells, 72 h, stronger effect = higher value.
Test [19] can be described thus: MELAS cybrid and Rieske KO viability enhancers – cell-based, MELAS cybrids, Rieske KO mouse fibroblasts, CellTiter-Glo, primary screen (AID 1508586;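 active = mean z-score across replicates of 1.96 or higher in either the MELAS or the Rieske mutant cell line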;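 also: z relative to plate mean and SD of compound and empty wells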). The following applies: low glucose.
The mark [20] stands for this setting: measured here: epithelial PC-3E GFP cell survival.
[21] abbreviates: measured here: mesenchymal TEM4-18 mCherry cell survival.
The mark [22] stands for this setting: stronger effect = lower value, cell number ratio, induced over uninduced.
The mark [23] stands for this setting: measured here: relative caspase fold change +Dox/-Dox.
Setting [24] is: measured here: total cells with miR-34 induction, stronger effect = lower value.
The mark [25] stands for this setting: measured here: total cells without miR-34 induction.
The mark [26] stands for this setting: MELAS cybrid survival, CellTiter-Glo 48 h, stronger effect = higher value.
Where [27] appears, read: Rieske KO mouse fibroblast survival, CellTiter-Glo 72 h.

Calcium-activated potassium channel subunit alpha-1 (Homo sapiens) + Leucine-rich repeat-containing protein 26 (Homo sapiens), sequence (Q2I0M4 whole entry, looked up, one chain of several): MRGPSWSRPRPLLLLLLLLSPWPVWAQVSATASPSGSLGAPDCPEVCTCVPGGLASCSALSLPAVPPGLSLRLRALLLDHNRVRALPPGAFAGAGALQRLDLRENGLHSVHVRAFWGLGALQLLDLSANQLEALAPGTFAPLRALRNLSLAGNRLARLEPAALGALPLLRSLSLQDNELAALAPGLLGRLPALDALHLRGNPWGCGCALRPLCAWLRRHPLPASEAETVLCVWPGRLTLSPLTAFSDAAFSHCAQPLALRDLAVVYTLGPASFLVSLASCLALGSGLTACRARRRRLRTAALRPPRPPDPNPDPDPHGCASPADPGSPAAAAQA
Mitogen-activated protein kinase 7 (Homo sapiens), sequence (Q13164 whole entry, looked up, the tested form may be a part): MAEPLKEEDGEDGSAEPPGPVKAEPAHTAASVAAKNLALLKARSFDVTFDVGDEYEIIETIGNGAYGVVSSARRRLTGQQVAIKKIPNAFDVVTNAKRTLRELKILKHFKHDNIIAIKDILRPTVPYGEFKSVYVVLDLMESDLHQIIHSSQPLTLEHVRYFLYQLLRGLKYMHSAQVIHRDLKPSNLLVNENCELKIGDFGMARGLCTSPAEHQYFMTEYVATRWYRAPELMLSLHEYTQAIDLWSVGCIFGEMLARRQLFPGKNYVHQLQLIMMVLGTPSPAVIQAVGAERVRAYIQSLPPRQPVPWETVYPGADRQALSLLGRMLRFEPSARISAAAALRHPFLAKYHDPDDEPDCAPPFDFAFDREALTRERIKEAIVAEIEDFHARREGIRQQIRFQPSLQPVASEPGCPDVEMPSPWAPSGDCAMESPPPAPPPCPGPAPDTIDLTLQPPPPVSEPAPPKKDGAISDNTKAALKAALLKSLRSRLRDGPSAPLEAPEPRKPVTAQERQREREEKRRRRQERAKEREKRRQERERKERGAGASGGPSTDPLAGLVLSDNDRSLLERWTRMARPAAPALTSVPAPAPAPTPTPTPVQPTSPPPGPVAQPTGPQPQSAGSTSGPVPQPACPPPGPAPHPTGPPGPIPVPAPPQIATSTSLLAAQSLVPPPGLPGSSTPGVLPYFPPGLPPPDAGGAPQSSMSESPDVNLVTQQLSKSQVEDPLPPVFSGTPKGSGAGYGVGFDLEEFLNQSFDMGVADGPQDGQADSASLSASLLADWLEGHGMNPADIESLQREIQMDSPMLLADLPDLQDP
6-phosphogluconate dehydrogenase, decarboxylating (Homo sapiens), sequence (P52209 whole entry, looked up): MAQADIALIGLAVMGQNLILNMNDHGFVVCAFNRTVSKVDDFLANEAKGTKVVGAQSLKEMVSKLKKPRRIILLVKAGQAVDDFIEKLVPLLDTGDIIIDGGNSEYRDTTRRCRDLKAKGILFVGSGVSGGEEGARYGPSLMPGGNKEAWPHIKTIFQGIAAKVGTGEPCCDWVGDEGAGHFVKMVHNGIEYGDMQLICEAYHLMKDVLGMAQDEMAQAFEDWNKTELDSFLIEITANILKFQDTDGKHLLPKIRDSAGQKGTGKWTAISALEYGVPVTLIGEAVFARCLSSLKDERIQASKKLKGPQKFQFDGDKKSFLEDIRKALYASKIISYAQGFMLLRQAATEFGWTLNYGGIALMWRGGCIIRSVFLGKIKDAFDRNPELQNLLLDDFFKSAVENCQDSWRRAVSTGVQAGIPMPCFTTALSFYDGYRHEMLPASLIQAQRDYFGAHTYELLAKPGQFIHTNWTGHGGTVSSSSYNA
NAD(+) hydrolase SARM1 (Homo sapiens), sequence (Q6SZW1 whole entry, looked up, the tested form may be a part): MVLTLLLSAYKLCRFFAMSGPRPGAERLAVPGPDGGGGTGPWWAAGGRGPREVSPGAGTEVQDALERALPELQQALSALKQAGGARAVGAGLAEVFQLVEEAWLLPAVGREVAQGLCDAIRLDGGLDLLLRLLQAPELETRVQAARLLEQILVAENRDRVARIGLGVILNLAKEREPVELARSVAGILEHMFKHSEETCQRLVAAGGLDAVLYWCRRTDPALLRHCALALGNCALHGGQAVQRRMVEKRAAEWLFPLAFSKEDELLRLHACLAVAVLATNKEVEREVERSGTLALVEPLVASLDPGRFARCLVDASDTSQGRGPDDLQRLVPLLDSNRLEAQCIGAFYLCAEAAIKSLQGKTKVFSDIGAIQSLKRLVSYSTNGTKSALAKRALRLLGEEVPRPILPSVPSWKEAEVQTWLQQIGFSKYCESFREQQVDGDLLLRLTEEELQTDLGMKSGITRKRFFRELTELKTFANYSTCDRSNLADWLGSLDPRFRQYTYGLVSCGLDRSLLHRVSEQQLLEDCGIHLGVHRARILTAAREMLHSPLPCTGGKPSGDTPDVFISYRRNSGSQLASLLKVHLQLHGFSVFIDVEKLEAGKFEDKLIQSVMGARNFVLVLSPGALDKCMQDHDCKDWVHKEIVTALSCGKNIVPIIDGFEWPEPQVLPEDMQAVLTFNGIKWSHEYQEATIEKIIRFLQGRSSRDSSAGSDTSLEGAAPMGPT

`Nc1ncnc2c1ncn2C1CC(O)C(CO)O1` (centres undefined): the inhibition in test [1] is 2.59% (inactive).

For the molecule `CC(=O)O[C@H]1CC[C@]2(C)[C@H]3CC=C4[C@@H]5CC(C)(C)CC[C@]5(C(=O)O)CC[C@@]4(C)[C@]3(C)CC[C@H]2C1(C)C`, in test [1], the inhibition was -0.817% (inactive).

For `N[C@@H](C=O)[C@@H](O)[C@H](O)[C@H](O)CO`, the inhibition in test [1] was -0.658% (inactive).

As to `CC(C)NCC(O)COc1cccc2ccccc12` (centres undefined), the fluorescence ratio was 1.01 (inactive) in test [2] and 0.93 (inactive) in [5]. For the same molecule, the inhibition is -8.64% (inactive) in [3], 2.57% (inactive) in test [4] and 13.6% (inactive) in test [1]. Also, the mean signal in test [6] was 249 (inactive). Further, in test [7], the red/green cell ratio (normalised) is 1.4 (inactive). Further, the normalised cell number in test [7] (setting [20]) was found to be 0.94; in test [7] (setting [21]), 1.31. In test [8], the remaining NAD is 10 nM (inactive). Besides, in test [9], the luciferase signal is 48 AU (inactive). Moreover, the log fold change Tl+ flux in [10] was 0.0569 (inactive); in test [11], 0.058 (inactive); in test [12], -0.019 (inactive); in test [13], -0.0109 (inactive); in [14], 0.0491 (inactive); in [15] it was 0.188 (active).

`Cc1occc(=O)c1O`: in test [16], the parasite load remaining was 65.4% (inactive). The viability in test [16] worked out at 68.2%. The fluorescence ratio in test [2] was 1 (inactive); in test [5], 0.97 (inactive). Besides, the inhibition in [3] was -7.21% (inactive); in test [4], -2.76% (inactive); in [1], 8.86% (inactive). Further, the mean signal in test [6] was 263 (inactive). Besides, in test [7], the red/green cell ratio (normalised) was 0.9 (inactive). In addition, the normalised cell number in test [7] (setting [20]) came to 1.16; in test [7] (setting [21]) it was 1.05. The fold change in test [17] (setting [22]) is 1.32 (inactive); in [17] (setting [23]), 0.534. For the same molecule, the cell count in test [17] (setting [24]) was 9050; in test [17] (setting [25]) it was 6830. Besides, in [9], the luciferase signal was 52 AU (inactive). In addition, the z-score in [18] is 0.51 (inactive). Moreover, the log fold change Tl+ flux is 0.00693 (inactive) in test [10]; 0.00122 (inactive) in test [11]; 0.0152 (inactive) in test [12]; -0.0195 (inactive) in test [13]; -0.0131 (inactive) in [14]; 0.041 (inactive) in [15].

Take `CCC(=O)OCC(=O)[C@@]1(OC(=O)CC)[C@@H](C)CC2C3CCC4=CC(=O)C=C[C@]4(C)[C@@]3(F)C(O)C[C@@]21C` (some centres undefined): the inhibition in test [1] is -9.91% (inactive).

Turning to `COc1ccc(C[C@H](N)C(=O)N[C@H]2[C@@H](O)[C@H](n3cnc4c(N(C)C)ncnc43)O[C@@H]2CO)cc1`, the parasite load remaining in test [16] is -0.025% (inactive) and -0.34% (inactive). The viability in test [16] was 17.9% and 1%. The inhibition in test [1] was -10.2% (inactive). For the same molecule, the fold change in [17] (setting [22]) is 1.03 (inactive) and 1.04 (inactive); in test [17] (setting [23]), 1.77 and 0.862. The cell count in test [17] (setting [24]) is 1000 and 950; in [17] (setting [25]), 976 and 910. The z-score in [19] (setting [26]) was 0.777 (inactive); in test [19] (setting [27]), -0.707; in test [18], -2.25 (inactive). In test [8], the remaining NAD is 10 nM (inactive). Moreover, in test [9], the luciferase signal was 244 AU (inactive).

Turning to `CN(C)CCC(c1ccc(Cl)cc1)c1ccccn1` (centres undefined), the fluorescence ratio in test [2] was 1.05 (inactive); in [5], 1.02 (inactive). Moreover, the inhibition was -1.98% (inactive) in test [3], -3.95% (inactive) in [4] and 14.7% (inactive) in test [1]. The mean signal in test [6] is 225 (inactive). Also, the red/green cell ratio (normalised) in test [7] was 1.02 (inactive). Also, the normalised cell number in [7] (setting [20]) came out at 0.91; in test [7] (setting [21]), 0.93. For the same molecule, the z-score in [19] (setting [26]) was -0.0722 (inactive) and 0.91 (inactive) and 0.217 (inactive); in test [19] (setting [27]), 0.675 and 0.216 and -0.121. The remaining NAD in test [8] is 10 nM (inactive). Also, the log fold change Tl+ flux in [10] is 0.0819 (inactive); in test [11] it was 0.0184 (inactive); in test [12], -0.0284 (inactive); in test [13], -0.059 (inactive); in [14] it was 0.0906 (active); in test [15], 0.0118 (inactive).

The record behind these values is PubChem BioAssay.
